Each structure is given as a SMILES string. “And” between values parts separate entries of the source, which are not always exact repeats. Equal entries are not always repeated. In all, about 340,000 compounds went through this assay and about 4,500 (1.3%) were called active. Another 5% or so got no clear call; they are omitted. Calls follow the shape of the dose curve; as a rule, active = well fitted inhibition curve with a large enough effect; inconclusive = small, poorly fitted or top-dose-only effect, or another doubt; inactive = no such curve, though single readings can be large or run the other way. The entries come from a sample that favours actives as a whole. Some structures have more than one record in an assay (separate samples or runs), and their calls can disagree.
% is scaled to controls: 0 for no effect and ±100 for the full control effect; potency is read from the fitted curve at half-maximal effect.

The test has as its target DNA polymerase beta (Homo sapiens) (UniProt P06746). Kind of test: qHTS Assay for Inhibitors of DNA Polymerase Beta. The settings on record: Pol beta primer extension/strand displacement, fluorescence kinetic; series mostly up to 114 µM; activity change, negative = inhibition: at the top concentration. Summed up: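 Reaction started by 50 nM substrate onto compound-treated Pol beta (10 nM, 15 min preincubation, room temperature); plates read at 0 min and 10 min. Normalized concentration-effect data fitted by four-parameter Hill equation.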
In general terms: Quantitative high-throughput screening tests each substance at several concentrations.
On to `COc1ccc(S(=O)(=O)Nc2cc3c(C(=O)OC(C)C)c(C)oc3c3ccccc23)cc1`, for which the “activity change, negative = inhibition” value is -24.9% (inactive).

For the compound `CCC(c1nnnn1C1CCCC1)N1CCN(C(=O)c2ccco2)CC1` (configuration not stated), the Potency is 44.7 µM (active).

Take `COCCN1C=C2C(=O)C(C)(OC(=O)C3CCCC3)C(=O)C=C2C=C1c1ccsc1` (configuration not stated): the “activity change, negative = inhibition” value is 0.629% (inactive). In the case of `CN(Cc1ccccc1)c1ncnc2onc(-c3ccc(F)cc3)c12`, the “activity change, negative = inhibition” value was -27% (inactive). Turning to `CO/N=C(\C(=O)N[C@@H]1C(=O)N2C(C(=O)O)=C(COC(C)=O)CS[C@H]12)c1csc(N)n1` (stereo in doubt), the Potency entry is “inactive and 25.1 µM (active)”. `Cc1ccc(NC(=O)CSc2nc(CSc3ccc(C)cc3)cc(=O)[nH]2)cc1`: the “activity change, negative = inhibition” value is 0.354% (inactive). As to `COc1cccc(NC(=O)c2ccc3nc(CCc4ccccc4)oc3c2)c1`, the “activity change, negative = inhibition” value was -29.7% (inactive). Same read-out and setting: the result for `COc1cccc(S(=O)(=O)NCc2ccc(C(=O)NCc3ccccn3)cc2)c1` reads 41.3% (inactive); that for `CCc1cc2c(-c3ccccc3)cc(=O)oc2c2c1OCN(Cc1ccc(C)cc1)C2`, -8.79% (inactive). As for `COc1cccc2c(C)c(C(=O)O)[nH]c12`, the Potency is 50.1 µM (active). With `COc1ccc(C)cc1NC(=O)C(=O)NCCc1sc(-c2cccc(C)c2)nc1C`, the “activity change, negative = inhibition” value is 1.3% (inactive). In the case of `N#Cc1c(-c2ccccc2)nc(SCc2cccc(C(F)(F)F)c2)[nH]c1=O`, the Potency was 79.4 µM (active).

Regarding `O=[N+]([O-])c1ccc(N2CCSCC2)cc1O`, the “activity change, negative = inhibition” value was 0.685% (inactive).

As to `CCCOc1cccc(C(=O)Nc2cccc(NC(=O)c3ccc(C(C)(C)C)cc3)c2)c1`, the “activity change, negative = inhibition” value is 0.549% (inactive). As for `COc1ccc(C(=O)Nc2cc(C)ccc2NC(=O)COc2ccccc2)cc1`, the “activity change, negative = inhibition” value was 1.19% (inactive). `CCOc1nc(NCCN2CCOCC2)nc(Nc2ccc(C)cc2)n1`: the “activity change, negative = inhibition” value was 32% (inactive). Consider `Cc1cc([N+](=O)[O-])ccc1NC(=O)c1ccc(NC(=O)C(C)C)cc1`, for which the “activity change, negative = inhibition” value is 18.3% (inactive). Still for that read-out and setting: the result for `COc1ccc(C(=O)CCC(=O)Nc2ccc(Cl)cc2)cc1` reads -4.79% (inactive); that for `COC(=O)C1=C(C)N(c2ccc(Br)cc2)C(=O)/C1=C\c1ccco1`, 23.8% (inactive).

On to `COc1ccc(/C=C2/SC(=O)N(CCCCCC(=O)Nc3ccccc3C(=O)O)C2=S)cc1`, for which the “activity change, negative = inhibition” value was 24.4% (inactive).

`Cc1ccc(CCNC(=O)c2nnc(Cc3cccc(F)c3)o2)cc1`: the “activity change, negative = inhibition” value was 1.44% (inactive). On the same count and under the same terms, the same measure for `CC1CCN(S(=O)(=O)c2ccc(NC(=O)C3CC(=O)N(c4ccccc4)C3)cc2)CC1` (configuration not stated): -23.6% (inactive); for `CCOC(=O)c1cc(-c2ccccc2)n(CCC(=O)Nc2ccccc2CC)c1C`: 0.554% (inactive); for `CCOC(=O)C1CCN(C(=O)CSc2c3c(nc4ccc(Cl)cc24)CCCC3)CC1`: -25.2% (inactive). `O=c1[nH]c2ccccc2n2c(-c3ccccc3)nnc12`: the Potency was 39.8 µM (active). For the compound `Cc1ccc(Nc2cc(=O)n(C3CCCCC3)c(=O)[nH]2)cc1C`, the Potency is 56.2 µM (active). Consider `Cc1cccc(-n2ccnc2SCC(=O)Nc2cc(C(F)(F)F)ccc2Cl)c1`, for which the “activity change, negative = inhibition” value was 7.77% (inactive). Consider `N#Cc1c(N2CCCCC2)nc(N)c2c(N)nc(SCC(=O)O)cc12`, for which the Potency was 35.5 µM (active). Consider `O=C(Nc1ccc2nc(SCC(=O)N3CCCc4ccccc43)sc2c1)c1ccc(Cl)cc1`, for which the “activity change, negative = inhibition” value is -10.6% (inactive). In the case of `Cc1cccc(C(=O)c2cccc(C)c2)c1`, the “activity change, negative = inhibition” value is 10.4% (inactive). As to `CCC1C/C(=C/c2cccs2)C(=O)/C(=C/c2cccs2)C1` (configuration not stated), the “activity change, negative = inhibition” value is -21.1% (inactive). As to `COc1ccc(N2CCN(S(=O)(=O)CCNC(=O)C(c3ccccc3)c3ccccc3)CC2)cc1`, the “activity change, negative = inhibition” value was -0.733% (inactive).

On to `COc1cc(-c2noc(-c3ccc(N4CCCC4)c([N+](=O)[O-])c3)n2)cc(OC)c1OC`, for which the “activity change, negative = inhibition” value was -15.3% (inactive). As to `Cc1c(Cl)cccc1NC(=O)c1noc2c1CCCC2`, the “activity change, negative = inhibition” value was 2.6% (inactive).

`COc1ccc(Cl)cc1-n1c(CCC(=O)O)ccc1-c1ccc(C)cc1`: the “activity change, negative = inhibition” value was -1.45% (inactive). Turning to `COc1cc(/C=N/NC(=O)c2cc(C)n(-c3ccc(F)cc3)c2C)cc(OC)c1O`, the “activity change, negative = inhibition” value was -1.21% (inactive). Same read-out and setting: the result for `O=S(=O)(c1ccccc1)c1nc(-c2ccc(Cl)cc2Cl)oc1N1CCCCC1` reads 2.22% (inactive). With `O=C(NCc1ccc2c(c1)CCN2C(=O)c1ccccc1)Nc1cc(F)ccc1F`, the “activity change, negative = inhibition” value is -19% (inactive). With `CCOC(=O)c1c(NC(=O)COc2cc(C)ccc2C(C)C)sc(C)c1C`, the “activity change, negative = inhibition” value is 0.757% (inactive). In the case of `CCCCN(C)S(=O)(=O)c1ccc(C(=O)Nc2sc3c(c2C(N)=O)CC(C)(C)NC3(C)C)cc1`, the “activity change, negative = inhibition” value was -12.5% (inactive). On the same count and under the same terms, the result for `O=C(CS(=O)(=O)c1cccc2nsnc12)N1CCN(c2cccc(Cl)c2)CC1` reads -19.8% (inactive).

Take `Cc1csc2nc(COC(=O)c3ccccc3NC(=O)c3ccccc3Cl)cc(=O)n12`: the “activity change, negative = inhibition” value was -1.41% (inactive).

Consider `O=C(COC(=O)C12CC3CC(CC(C3)C1)C2)NCc1ccco1`, for which the Potency is 14.1 µM (active). In the case of `Cc1ccc(C2c3[nH]c4ccccc4c3CCN2C(=O)c2cccc(C)c2)cc1` (configuration not stated), the “activity change, negative = inhibition” value is 3.32% (inactive). Same read-out and setting: the same measure for `Cc1cc(Cl)ccc1OCC(=O)N(Cc1ccc(N(C)C)cc1)C1CCS(=O)(=O)C1` (configuration not stated): 8.42% (inactive). `COc1ccc(/C=C/C(=O)c2cc(Br)ccc(=O)c2O)cc1`: the Potency is 50.1 µM (active). Consider `CSc1cccc(NC(=O)CN2C(=O)CCc3cc(S(=O)(=O)N4CCCCC4)ccc32)c1`, for which the “activity change, negative = inhibition” value was -10.7% (inactive).

The record behind these values is PubChem BioAssay AID485314 (National Center for Advancing Translational Sciences (NCATS), 2010).
